Experimental data reported in the supplement of paper PMC10849652.
About 7,900 targets were measured; listed, in parts, are those with a hit and a random draw of the rest. About 0.6% of all pairs of compound and target were hits. Unmarked numbers belong to inactive results.

Assays:
Test in all cases: log2 fold change, soluble protein after heating vs DMSO (PISA); higher = thermal stabilisation; K562 cells, 10 uM, 30 min; active = over 0.2 and 3.5 SD of the protein, either way, in both replicates (recomputed)
[1] = compound: C1COCCN1CCN2C3=CC=CC=C3N=C2NC(=O)C4=CC(=CC=C4)[N+](=O)[O-] [IRAK-1-4 Inhibitor I]
Outline: (§1)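 Soluble protein was defined as the supernatant after 21,000xg for 90 min. It came from K562 cells at 2×10^6 cells/mL given 10 μM compound for 30 min, heated in aliquots for 3 min across 48°C-58°C, pooled, and extracted in PBS with 0.5% NP-40 at 4°C, and was quantified by TMTpro 16plex LC-MS/MS with equalised channel sums. Thermal stability against control samples, from duplicates, is reported as log2 fold change.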

[2] = compound: C=CC(=O)N1CCC[C@@H](n2nc(-c3ccc(Oc4ccccc4)cc3)c3c(N)ncnc32)C1 [ibrutinib]
Outline: as §1

[3] = compound: CC(=O)c1cnc2ccc(-c3cc(Cl)c(O)c(Cl)c3)nc2c1N[C@H]1CC[C@H](CN(C)C)CC1
Outline: as §1

[4] = compound: CC(C)(C)Cn1c(N)nc2ccc(-c3[nH]c(C(C)(C)C)nc3-c3ccc(F)cc3)nc21 [ralimetinib]
Outline: as §1

[5] = compound: CC(C)(O)CC(=O)NCCn1ccc2ncnc(Nc3ccc(Oc4cccc(C(F)(F)F)c4)c(Cl)c3)c21
Outline: as §1

[6] = compound: CC(C)C1=C2N=C(C=C(N2N=C1)NCC3=CC=CC=C3)NCCCCCCN
Outline: as §1

[7] = compound: CC(C)C[C@@H](C=O)NC(=O)[C@H](CC(C)C)NC(=O)[C@H](CC(C)C)NC(=O)OCc1ccccc1
Outline: as §1

[8] = compound: CC(C)N(C[C@H]1O[C@@H](n2cnc3c(N)ncnc32)[C@H](O)[C@@H]1O)[C@H]1C[C@@H](CCc2nc3cc(C(C)(C)C)ccc3[nH]2)C1 [pinometostat]
Outline: as §1

[9] = compound: CC1=C(C(CC(=O)N1)C2=CC=C(C=C2)C(F)(F)F)C(=O)NC3=C(C=C4C(=C3)C=NN4)F
Outline: as §1

[10] = compound: CC1=C(C2=C(C=C1)C(=O)C3=CC=CC=C3N2CCCN)C
Outline: as §1

Sequence of UniProt O15067 (O15067 whole entry, looked up): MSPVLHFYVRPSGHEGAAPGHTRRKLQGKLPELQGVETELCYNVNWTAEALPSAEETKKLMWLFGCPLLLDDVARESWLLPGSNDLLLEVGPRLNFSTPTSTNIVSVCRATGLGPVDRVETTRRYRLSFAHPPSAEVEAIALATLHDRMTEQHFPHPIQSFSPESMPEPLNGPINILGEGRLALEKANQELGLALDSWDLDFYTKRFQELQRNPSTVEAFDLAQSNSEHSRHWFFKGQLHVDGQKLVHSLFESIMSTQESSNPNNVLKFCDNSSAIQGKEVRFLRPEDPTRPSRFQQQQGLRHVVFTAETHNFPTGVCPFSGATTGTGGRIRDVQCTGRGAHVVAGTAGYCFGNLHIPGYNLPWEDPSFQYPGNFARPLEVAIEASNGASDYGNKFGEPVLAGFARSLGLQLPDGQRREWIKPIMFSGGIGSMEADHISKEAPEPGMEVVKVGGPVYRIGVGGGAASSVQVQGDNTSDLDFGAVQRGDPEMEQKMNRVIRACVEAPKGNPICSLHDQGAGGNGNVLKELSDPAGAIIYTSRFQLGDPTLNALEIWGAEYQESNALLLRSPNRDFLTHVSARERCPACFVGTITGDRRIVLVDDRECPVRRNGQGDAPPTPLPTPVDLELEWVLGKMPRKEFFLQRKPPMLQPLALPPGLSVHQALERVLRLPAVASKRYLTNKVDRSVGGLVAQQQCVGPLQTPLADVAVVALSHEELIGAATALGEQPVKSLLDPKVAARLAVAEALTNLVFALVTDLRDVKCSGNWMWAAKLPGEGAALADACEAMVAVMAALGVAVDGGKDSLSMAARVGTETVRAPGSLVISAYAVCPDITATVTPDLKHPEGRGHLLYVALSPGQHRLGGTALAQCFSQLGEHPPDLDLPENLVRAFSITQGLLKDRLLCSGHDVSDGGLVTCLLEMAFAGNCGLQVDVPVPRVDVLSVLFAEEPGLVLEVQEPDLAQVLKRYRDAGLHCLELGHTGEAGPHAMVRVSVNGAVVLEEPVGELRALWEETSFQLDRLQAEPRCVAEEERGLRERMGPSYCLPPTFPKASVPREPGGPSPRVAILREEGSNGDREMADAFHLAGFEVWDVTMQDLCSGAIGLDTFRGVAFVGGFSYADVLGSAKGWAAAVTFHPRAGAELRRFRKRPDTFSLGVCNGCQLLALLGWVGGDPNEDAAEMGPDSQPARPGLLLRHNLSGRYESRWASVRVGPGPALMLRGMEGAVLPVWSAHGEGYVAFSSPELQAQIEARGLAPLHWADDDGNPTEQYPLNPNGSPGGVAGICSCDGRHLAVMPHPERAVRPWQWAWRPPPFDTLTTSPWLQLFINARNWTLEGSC
Sequence of UniProt Q16822 (Q16822 whole entry, looked up): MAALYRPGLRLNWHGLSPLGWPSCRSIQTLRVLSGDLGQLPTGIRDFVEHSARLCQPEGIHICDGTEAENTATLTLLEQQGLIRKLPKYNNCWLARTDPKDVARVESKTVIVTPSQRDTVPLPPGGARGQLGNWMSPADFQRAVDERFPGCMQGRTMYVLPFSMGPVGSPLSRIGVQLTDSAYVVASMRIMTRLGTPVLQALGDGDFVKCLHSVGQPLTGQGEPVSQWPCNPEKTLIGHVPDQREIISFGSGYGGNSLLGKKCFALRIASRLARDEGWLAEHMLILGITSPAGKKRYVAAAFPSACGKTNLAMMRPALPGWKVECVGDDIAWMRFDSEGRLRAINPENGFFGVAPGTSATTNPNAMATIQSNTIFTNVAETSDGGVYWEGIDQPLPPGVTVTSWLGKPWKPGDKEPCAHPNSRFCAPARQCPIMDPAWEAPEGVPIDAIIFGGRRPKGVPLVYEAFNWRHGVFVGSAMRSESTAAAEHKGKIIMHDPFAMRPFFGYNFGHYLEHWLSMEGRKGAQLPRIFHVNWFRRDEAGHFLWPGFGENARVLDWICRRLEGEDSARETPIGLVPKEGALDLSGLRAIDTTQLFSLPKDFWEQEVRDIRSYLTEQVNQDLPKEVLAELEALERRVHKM
Sequence of UniProt Q96PU8 (Q96PU8 whole entry, looked up): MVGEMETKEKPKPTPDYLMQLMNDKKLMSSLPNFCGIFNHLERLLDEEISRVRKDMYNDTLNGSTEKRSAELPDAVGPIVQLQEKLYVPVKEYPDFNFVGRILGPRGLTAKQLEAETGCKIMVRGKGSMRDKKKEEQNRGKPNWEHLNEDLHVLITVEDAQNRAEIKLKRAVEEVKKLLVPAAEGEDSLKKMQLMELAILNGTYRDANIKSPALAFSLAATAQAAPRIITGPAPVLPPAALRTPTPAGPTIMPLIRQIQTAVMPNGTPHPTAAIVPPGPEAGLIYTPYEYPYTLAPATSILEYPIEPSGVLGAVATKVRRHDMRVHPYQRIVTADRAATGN
Sequence of UniProt Q8N4L2 (Q8N4L2 whole entry, looked up): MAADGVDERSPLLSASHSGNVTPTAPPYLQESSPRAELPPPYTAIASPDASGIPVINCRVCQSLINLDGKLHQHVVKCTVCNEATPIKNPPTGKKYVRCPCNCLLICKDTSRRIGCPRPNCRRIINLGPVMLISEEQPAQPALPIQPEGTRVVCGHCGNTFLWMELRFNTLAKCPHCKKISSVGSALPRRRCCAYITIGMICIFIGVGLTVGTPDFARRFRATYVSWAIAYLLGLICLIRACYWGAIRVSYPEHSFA
Sequence of UniProt Q96A00 (Q96A00 whole entry, looked up): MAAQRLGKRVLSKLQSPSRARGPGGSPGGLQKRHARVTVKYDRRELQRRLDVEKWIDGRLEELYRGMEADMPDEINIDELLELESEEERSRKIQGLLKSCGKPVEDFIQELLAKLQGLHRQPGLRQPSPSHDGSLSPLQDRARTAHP
Sequence of UniProt O96011 (O96011 whole entry, looked up, change not shown): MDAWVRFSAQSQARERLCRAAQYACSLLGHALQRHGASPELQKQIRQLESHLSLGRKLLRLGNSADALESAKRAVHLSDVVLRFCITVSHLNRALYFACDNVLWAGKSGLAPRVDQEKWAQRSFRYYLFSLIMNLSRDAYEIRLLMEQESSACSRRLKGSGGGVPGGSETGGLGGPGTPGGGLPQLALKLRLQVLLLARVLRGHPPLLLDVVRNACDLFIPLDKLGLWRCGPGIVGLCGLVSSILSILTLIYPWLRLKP
Sequence of UniProt O43242 (O43242 whole entry, looked up): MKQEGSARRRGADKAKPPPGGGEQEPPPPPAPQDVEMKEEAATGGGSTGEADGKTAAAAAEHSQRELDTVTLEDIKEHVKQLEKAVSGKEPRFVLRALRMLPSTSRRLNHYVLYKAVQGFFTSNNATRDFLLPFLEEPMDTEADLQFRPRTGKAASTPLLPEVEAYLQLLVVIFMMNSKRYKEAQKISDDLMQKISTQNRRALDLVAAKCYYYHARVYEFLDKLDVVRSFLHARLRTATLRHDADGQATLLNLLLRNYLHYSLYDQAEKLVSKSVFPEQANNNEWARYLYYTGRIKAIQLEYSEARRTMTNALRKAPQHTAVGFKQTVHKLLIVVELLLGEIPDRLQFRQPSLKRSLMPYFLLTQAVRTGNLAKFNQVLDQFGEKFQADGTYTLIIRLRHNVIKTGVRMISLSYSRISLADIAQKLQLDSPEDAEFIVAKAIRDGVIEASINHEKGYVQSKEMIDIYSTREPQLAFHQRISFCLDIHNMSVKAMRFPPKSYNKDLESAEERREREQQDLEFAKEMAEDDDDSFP
Sequence of UniProt P31321 (P31321 whole entry, looked up): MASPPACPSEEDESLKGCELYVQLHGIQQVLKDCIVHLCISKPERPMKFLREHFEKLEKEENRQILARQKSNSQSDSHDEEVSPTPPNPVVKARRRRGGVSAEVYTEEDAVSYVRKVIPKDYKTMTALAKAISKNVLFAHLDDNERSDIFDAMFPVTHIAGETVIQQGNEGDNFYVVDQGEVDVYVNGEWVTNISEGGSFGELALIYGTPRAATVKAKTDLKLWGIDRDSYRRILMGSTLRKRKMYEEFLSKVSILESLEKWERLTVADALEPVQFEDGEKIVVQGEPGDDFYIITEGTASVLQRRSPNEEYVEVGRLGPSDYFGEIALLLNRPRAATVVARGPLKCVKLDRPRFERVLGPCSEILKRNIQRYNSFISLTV
Sequence of UniProt Q86YH6 (Q86YH6 whole entry, looked up): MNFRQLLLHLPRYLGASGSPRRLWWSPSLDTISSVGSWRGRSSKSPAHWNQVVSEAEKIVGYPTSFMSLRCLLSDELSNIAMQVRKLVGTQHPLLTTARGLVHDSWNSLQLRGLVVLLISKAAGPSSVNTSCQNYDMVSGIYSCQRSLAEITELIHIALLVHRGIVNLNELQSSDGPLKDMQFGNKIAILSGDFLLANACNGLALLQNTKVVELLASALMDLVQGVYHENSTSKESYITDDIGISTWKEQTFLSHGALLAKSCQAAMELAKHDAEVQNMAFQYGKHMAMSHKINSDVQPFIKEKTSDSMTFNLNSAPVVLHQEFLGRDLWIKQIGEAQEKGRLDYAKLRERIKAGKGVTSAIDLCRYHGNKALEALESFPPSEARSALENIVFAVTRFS
Sequence of UniProt Q15366 (Q15366 whole entry, looked up): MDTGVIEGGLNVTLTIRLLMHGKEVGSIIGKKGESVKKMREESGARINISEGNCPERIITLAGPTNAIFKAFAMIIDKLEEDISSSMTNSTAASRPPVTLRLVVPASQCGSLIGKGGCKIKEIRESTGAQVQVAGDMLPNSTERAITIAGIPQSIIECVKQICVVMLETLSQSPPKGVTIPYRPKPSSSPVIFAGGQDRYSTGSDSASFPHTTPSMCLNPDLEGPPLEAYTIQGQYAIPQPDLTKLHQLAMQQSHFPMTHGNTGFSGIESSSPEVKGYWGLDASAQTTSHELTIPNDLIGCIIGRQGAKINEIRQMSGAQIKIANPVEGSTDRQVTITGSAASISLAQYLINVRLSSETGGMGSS
Sequence of UniProt Q9Y3E5 (Q9Y3E5 whole entry, looked up): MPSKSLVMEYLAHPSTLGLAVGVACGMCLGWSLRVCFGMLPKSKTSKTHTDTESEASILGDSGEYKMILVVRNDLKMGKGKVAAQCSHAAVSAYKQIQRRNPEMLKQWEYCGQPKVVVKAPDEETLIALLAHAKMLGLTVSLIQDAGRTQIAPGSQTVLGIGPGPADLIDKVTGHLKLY

Target | log2 fold change [1] | log2 fold change [2] | log2 fold change [3] | log2 fold change [4] | log2 fold change [5] | log2 fold change [6] | log2 fold change [7] | log2 fold change [8] | log2 fold change [9] | log2 fold change [10]
PDCD2L (UniProt Q9BRP1) | -0.034 | -0.006 | 0.07 | 0.047 | -0.115 | 0.078 | 0.042 | 0.007 | 0.065 | 0.041
PRPF40A (UniProt O75400) | -0.093 | -0.085 | -0.149 | 0.095 | -0.022 | -0.411 (active) | 0.043 | -0.041 | -0.034 | 0.13
PFAS (UniProt O15067) | -0.055 | 0.065 | -0.217 | -0.003 | 0.02 | 0.131 | -0.055 | -0.02 | 0.039 | 0.17
PRKAR1B (UniProt P31321) | 0.005 | 0.004 | -0.112 | 0.143 | -0.013 | -0.11 | 0.007 | 0.105 | -0.079 | -0.104
PDS5B (UniProt Q9NTI5) | -0.184 | -0.102 | -0.052 | -0.01 | -0.093 | -0.166 | 0.124 | 0.093 | -0.078 | 0.02
PEX11B (UniProt O96011) | 0.025 | 0.04 | 0.032 | 0.005 | 0.008 | 0.075 | -0.058 | -0.031 | 0.055 | 0.012
PPP1R14A (UniProt Q96A00) | 0.041 | -0.01 | 0.036 | 0.218 | -0.009 | 0.126 | -0.122 | -0.065 | 0.01 | -0.073
PCBP2 isoform 3 (UniProt Q15366) | -0.065 | -0.048 | -0.056 | 0.017 | -0.067 | -0.211 | -0.029 | -0.049 | -0.013 | 0.025
PPT1 (UniProt P50897) | 0.041 | 0.049 | 0.008 | -0.072 | 0.039 | -0.406 (active) | 0.048 | -0.036 | 0.018 | -0.06
PPP4R3B (UniProt Q5MIZ7) | 0.027 | -0.024 | -0.018 | -0.014 | 0.095 | -0.069 | -0.023 | -0.021 | 0.034 | -0.069
PRPF38B (UniProt Q5VTL8) | -0.158 | -0.005 | -0.646 (active) | -0.025 | 0.045 | -0.06 | 0.03 | -0.029 | -0.007 | 0.159
POLD1 (UniProt P28340) | -0.009 | 0.021 | -0.081 | -0.02 | -0.085 | -0.12 | 0.11 | 0.024 | -0.005 | -0.011
PTRH2 (UniProt Q9Y3E5) | 0.059 | 0.031 | 0.075 | 0.085 | -0.065 | 0.062 | -0.081 | -0.033 | -0.008 | 0.017
PIP4P2 (UniProt Q8N4L2) | -0.027 | 0 | -0.028 | 0.005 | 0.142 | -0.624 (active) | 0.011 | 0.012 | 0.028 | 0.033
PTPN23 (UniProt Q9H3S7) | -0.008 | -0.052 | -0.044 | 0.013 | -0.061 | -0.095 | 0.038 | -0.009 | -0.036 | 0.046
PI4K2A (UniProt Q9BTU6) | 0.01 | -0.018 | -0.026 | -0.072 | -0.062 | -0.158 | -0.002 | -0.024 | -0.005 | -0.006
PTPN12 (UniProt Q05209) | -0.011 | -0.008 | 0.264 (active) | 0.004 | 0.039 | -0.101 | 0.057 | 0.045 | -0.004 | 0.004
POTEI (UniProt P0CG38) | -0.176 | 0.046 | 0.052 | 0.003 | 0.015 | 0.059 | -0.025 | -0.179 | 0.021 | 0.012
POLR2C (UniProt P19387) | -0.041 | -0.025 | 0.227 | 0.102 | 0.003 | 0.058 | 0.042 | 0.065 | -0.016 | -0.025
PSMD3 (UniProt O43242) | -0.025 | -0.031 | 0.044 | 0.023 | -0.033 | 0.01 | -0.22 (active) | 0.067 | 0.016 | 0.039
PDSS2 (UniProt Q86YH6) | 0.1 | 0.074 | 0.058 | -0.059 | -0.089 | -0.085 | 0.054 | -0.017 | -0.438 (active) | -0.022
PRKACB isoform 2 (UniProt P22694) | -0.007 | -0.032 | -0.067 | -0.035 | -0.011 | -0.012 | 0.054 | -0.008 | -0.034 | 0.044
PSMD1 (UniProt Q99460) | -0.037 | -0.022 | 0.03 | 0.061 | 0.009 | 0.054 | -0.254 (active) | 0.023 | 0.028 | -0.004
PCTP (UniProt Q9UKL6) | -0.009 | -0.018 | 0.054 | -0.081 | -0.091 | -0.266 (active) | -0.012 | -0.013 | 0.04 | 0.005
PPIL2 (UniProt Q13356) | -0.097 | -0.048 | -0.077 | 0 | -0.081 | -0.044 | 0.096 | -0.063 | -0.043 | 0.062
PCK2 (UniProt Q16822) | -0.029 | 0.021 | -0.013 | -0.059 | -0.019 | 0.063 | 0.035 | -0.011 | -0.005 | 0.053
PLA2G15 (UniProt Q8NCC3) | 0.071 | -0.012 | -0.018 | -0.057 | -0.004 | -0.024 | 0.113 | 0.006 | -0.031 | -0.141
PRKCQ (UniProt Q04759) | 0.004 | -0.026 | -2.02 (active) | -0.02 | -0.037 | -0.103 | -0.011 | 0.028 | 0.024 | 0.018
QKI (UniProt Q96PU8) | -0.034 | -0.004 | -0.113 | 0.007 | 0.019 | -0.221 | -0.005 | -0.026 | 0.046 | -0.043
PIGG (UniProt Q5H8A4) | 0.004 | -0.039 | -0.032 | 0.168 | 0.015 | -0.046 | 0.005 | 0.027 | 0.011 | 0.018
